In the supplement of paper PMC6555819:

Tests used:
Test in all cases: PBM binding z-score (relative to random genomic background probes); higher = stronger binding; sequences stand for … in GC…GCGATTGACAGCGTAGAATGAAGG
[1] = tested on: PPARg:RXRa DBDmut IVT, anti-RXR (DBD mutation: RXRa K156A/R161A, NR concentration 270 nM, RXRa partner concentration 90 nM)
Outline: (§1)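 For binding z-scores, the reference was random background probes on custom Agilent 4×180K protein-binding microarrays. These arrays were incubated 1 h with ligand-free nuclear receptor dimers in PBS pH 7.4, 2% milk, 0.02% Triton X-100, 1 mM DTT, 0.2 mg/mL BSA and 0.4 mg/ml salmon testes DNA. Fluorescence was scanned after antibody detection of each partner (one per run) and regression-normalized.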

[2] = tested on: PPARg:RXRa IVT, anti-PPARg (NR concentration 270 nM, RXRa partner concentration 90 nM)
Outline: as §1

[3] = tested on: PPARg DBDmut:RXRa IVT, anti-PPARg (DBD mutation: PPARg1 K132A/R137A, NR concentration 270 nM, RXRa partner concentration 90 nM)
Outline: as §1

[4] = tested on: PPARg DBDmut IVT, anti-PPARg (DBD mutation: PPARg1 K132A/R137A, NR concentration 270 nM)
Outline: as §1

[5] = tested on: PPARg homodimer (NR concentration 180 nM)
Outline: as §1

[6] = tested on: PXR:RXRa (NR concentration 270 nM, RXRa partner concentration 90 nM)
Outline: as §1

[7] = tested on: PXR homodimer (NR concentration 270 nM)
Outline: as §1

[8] = tested on: RARa:RXR (NR concentration 270 nM, RXRa partner concentration 90 nM)
Outline: as §1

[9] = tested on: RARa homodimer (NR concentration 270 nM)
Outline: as §1

[10] = tested on: RARb:RXRa (NR concentration 270 nM, RXRa partner concentration 90 nM)
Outline: as §1

Row | Sequence | PBM binding z-score [1] | PBM binding z-score [2] | PBM binding z-score [3] | PBM binding z-score [4] | PBM binding z-score [5] | PBM binding z-score [6] | PBM binding z-score [7] | PBM binding z-score [8] | PBM binding z-score [9] | PBM binding z-score [10]
1 | CCTACTGGGCCTCGAAAGGTCATTGATTCAGTGA | 2.57 | 3.15 | -1.13 | -0.00532 | 2.06 | 4.88 | 1.11 | 4.9 | 0.198 | 3.66
2 | AGATTGAGGTTAAGATCAGGGAAACAGAATACAT | 2.1 | 2.29 | 1.37 | 1.38 | 1.06 | 1.3 | 0.986 | 1.87 | 1.33 | 2.08
3 | TCGAGTAGGTTACCACTGGGGCATTCAGCTTTCT | 3.33 | 3.37 | 0.26 | 0.143 | -0.498 | -0.159 | -1.14 | 0.0985 | -0.786 | 0.833
4 | CCGACTGGGGCAGGGTTACCATAACGCACAGCCA | 1.51 | 2.47 | -0.73 | -1.24 | 0.145 | 0.395 | -0.445 | 0.895 | -0.407 | 0.803
5 | CCTACTGGGCCATTCATAGGTCATTGATCATATG | 4.46 | 3.82 | 0.954 | -0.204 | 1.33 | 1.8 | 0.411 | 2.11 | 0.376 | 1.88
6 | TAGCCTAGGTCATGGGCCAGTAGACCACGCGAAC | 1.37 | 3.63 | 0.0866 | 0.107 | 0.936 | 1.5 | -0.436 | 2.64 | -0.0215 | 3.92
7 | AGTCAAAGTTCATCTAGCTAACGTAAGATATGCT | 0.278 | 2.41 | 1.28 | 0.69 | 2.37 | 4.83 | 4.89 | 3.89 | 1.29 | 4.79
8 | GCTATTAGTTGAAAGGGCAACCGTATGATTCTCG | 0.503 | 1.17 | 0.375 | 0.271 | 1.91 | 1 | 0.322 | 1.49 | 0.819 | 2.11
9 | TTACCAAGTTGAAGGTCGTTGATCCCTCTGTAGA | 0.297 | 0.442 | 0.321 | -0.391 | 0.828 | 1.59 | 0.298 | 1.21 | 0.00913 | 1.15
10 | TTACCAAGGGGAGCTGAGGTCGTTGATCCAACTC | 0.0938 | 0.219 | -0.939 | -0.633 | -0.405 | 2.35 | 0.544 | 1.03 | -0.882 | 0.604
11 | TAGCCTAGGTCATTGGGCCATTATAGTACGCATC | 3.37 | 4.19 | 0.472 | 0.314 | 2.65 | 1.86 | -0.263 | 2.7 | -0.217 | 3.56
12 | TCGAGTAGGTTAGTCGTGGCATTCAGCCAACATA | 2.28 | 1.66 | -0.875 | -1.07 | -0.343 | -0.558 | -0.596 | -0.421 | -0.619 | -0.00522
13 | CATACTGGGCCAAAAAGGTCATTGATGCCGATAA | 3.46 | 3.71 | 0.731 | 0.232 | 2.9 | 4.68 | 3.77 | 5.06 | 2.12 | 3.82
14 | TCTTGTAGATCAAGCAGGTTAAGATAGCCTGAGT | 1.74 | 0.733 | 0.115 | 0.351 | 0.386 | 0.406 | -0.159 | 0.668 | -0.0619 | 0.309
15 | TCTTGTAGATCAACAGGAGATTAAGAAAGATCGA | 1.37 | 0.548 | 1.52 | 0.865 | -0.322 | -0.306 | -0.21 | -0.526 | -0.298 | -0.393
16 | TCTTGAAGATCAATAGAGGTTAAGAAAGTGCGCT | 1.44 | 0.203 | 0.527 | 0.485 | -0.0803 | 3.15 | 0.215 | 1.81 | -0.211 | 0.913
17 | TTACCAAGGTGAGCTGAGGTCGTGGATCCAACTC | 1.07 | 2.05 | -0.299 | -0.109 | -0.369 | 3.77 | -0.246 | 2.49 | -0.727 | 1.94
18 | ATCTCTAGGTAAGGCTCAGTTCAGTGAAGAACGC | 1.94 | 1.3 | 0.628 | 1.33 | 0.996 | 0.855 | 1.22 | 0.496 | 0.033 | 0.228
19 | GCGAATGGGGCAAAGCAGGTTACCATAAGGTTGG | 1.67 | 1.37 | -0.887 | -1.21 | 0.664 | 0.467 | -0.414 | 0.571 | -0.509 | 1.1
20 | TCGTGTAGATCAACAGGAGGTTAAGAAAGATCGA | 0.943 | 0.0646 | 0.363 | -0.42 | 0.211 | 0.488 | -0.663 | 1.06 | -0.074 | 0.441
21 | GCTTACGAGTCAAAGGTTATAGCATGAATAGAAT | -0.0786 | 1.3 | 0.924 | -0.155 | 0.792 | 2.73 | -0.0683 | 4.4 | -0.195 | 1.78
22 | ATCTATAGGTAAGACTCAGTTCAGTGAAGAACGC | 1 | 0.562 | 0.789 | 1.3 | 0.365 | 1.49 | 1.21 | 0.627 | 0.874 | 0.432
23 | CCTTACGGGTCAAGGTTTTAGCACGGGTGGTACG | 2.52 | 3.36 | 0.173 | -0.72 | 2.55 | 2.95 | -0.244 | 4.13 | 0.944 | 4.2
24 | GCTATTAGTTGAAAGGGCAACCCAATGATTCTCG | 0.127 | 0.818 | -0.129 | 0.251 | 1.44 | 0.791 | 0.511 | 1.27 | 0.81 | 2.08
25 | ATCGAAAGGTCGAAGTTGAGTATACCCACCCGAA | 0.0828 | 1.59 | 1.1 | 1 | 1.31 | 3.05 | 0.0112 | 3.76 | 0.0634 | 3.84
